# Results published in PubChem BioAssay AID1814 (Broad Institute, 2009).
# The whole screen tested about 300,000 compounds, of which about 22,000 (7.3%) were called active. About 2% were inconclusive and are not listed. Shown is part of a subset that was picked to be rich in actives. Values without a mark were called inactive. No stated cut-off is given here; in the data, active means activity score below about -60%; inconclusive means mostly about -28% to -61%; inactive means positive scores.
# Assay: Activators via SNCA 5'UTR binding, MLPCN (AID 1814)
# Details: alpha-synuclein 5'UTR reporter, activators screen; active compounds read low; tested at 7.5 µM
row,Structure (SMILES),activity score
1,CN(Cc1ccccc1)C(=O)CSc1nc2ccccc2[nH]1,-93.7% (active)
2,COc1ccc(N=C(C)c2sc3ccccc3c2O)cc1,-125% (active)
3,Cc1ccc(NC(=O)c2sccc2C)cc1[N+](=O)[O-],-217% (active)
4,CC(C)(C)C(=O)Nc1ccc(C(=O)N/N=C/c2ccccc2OC(=O)c2ccc(Cl)cc2Cl)cc1,65.2%
5,COc1ccccc1/C=N/Nc1nc(C)c(C(C)=O)s1,-154% (active)
6,CC(C)(C)C1CCc2c(sc3nc(SCC(N)=O)nc(N)c23)C1 (stereo unspecified),-196% (active)
7,Oc1c(Br)cccc1/C=N/Nc1c(F)c(F)c(F)c(F)c1F,-72.3% (active)
8,COc1ccccc1N1CCN(C(=O)CSc2ncnc3c2cnn3-c2ccc(C)c(C)c2)CC1,-144% (active)
9,COc1ccc(-c2nnc(SCC(=O)c3cccs3)o2)c(OC)c1,-106% (active)
10,C/C(=N\NS(=O)(=O)c1ccc(Cl)cc1)c1ccc(NC(=O)c2ccco2)cc1,-87.4% (active)
11,O=C(Nc1ncccc1O)c1ccc(S(=O)(=O)N2CCCC2)cc1,-67.4% (active)
12,COCCN(C(=O)c1ccco1)c1nnc(-c2ccc(OC)cc2)s1,-68.7% (active)
13,COc1ccc(C(CC(=O)c2ccccc2)S(=O)(=O)c2ccccc2)cc1 (stereo unspecified),-120% (active)
14,O=C(CN1C(=O)c2ccccc2S1(=O)=O)N1CCc2ccccc21,93.5%
15,CCCCOc1ccc(-c2nnc(-c3ccco3)o2)cc1,60.2%
16,Nc1ccc(N=Nc2ccccc2Cl)c(N)n1,-165% (active)
17,O=C1c2ccccc2S(=O)(=O)c2cc(N3CCN(c4ccccn4)CC3)ccc21,-68.6% (active)
18,COc1ccc(-c2cn3cccnc3n2)cc1,-75.4% (active)
19,COc1cc(/C=N/n2c(C)n[nH]c2=S)ccc1OCc1ccccc1,-106% (active)
20,O=C(c1noc2c1CCCC2)N1CCc2ccccc2C1,-165% (active)
21,O=C(/C=C/c1ccc2c(c1)OCCO2)c1ccc(O)cc1,-260% (active)
22,CCN1/C(=C/C(=S)Nc2ccccc2)Sc2ccccc21,-111% (active)

row,Structure (SMILES),activity score
1,O=C(Cn1ncc(N2CCCC2)c(Br)c1=O)c1ccc(Cl)cc1,-92.2% (active)
2,COC(=O)c1ccc(NC(=O)c2ccco2)cc1,-107% (active)
3,COc1c(C)c2c(c(O)c1C/C=C(\C)CCC(=O)O)C(=O)OC2,76.6%
4,FC(F)Oc1ccc(NC(=S)NCc2ccco2)cc1Cl,-62.2% (active)
5,Cc1nc2cc(NCc3cccs3)ccc2n1C,-107% (active)
6,COc1ccc2nc(Nc3nc(-c4ccncc4)cs3)sc2c1,-122% (active)
7,CCS(=O)(=O)Nc1ccc(C(=O)NCCSc2ccccc2)cc1,-92.6% (active)
8,COC(=O)c1ccc(Nc2ncnc3sccc23)cc1,-125% (active)
9,O=C(c1cccs1)N1CCCC(c2nc(-c3ccc(F)cc3)no2)C1 (stereo unspecified),-91.6% (active)
10,N#C/C=C\Oc1ccc(Cl)cc1N,-166% (active)
11,CC(=O)Nc1ccc(NC(=O)COc2ccc(S(=O)(=O)NC(C)c3ccccc3)cc2)cc1 (stereo unspecified),-147% (active)
12,COC(=O)Cc1[nH]n(-c2nc3ccccc3s2)c(=O)c1C(C)=Nc1ccc(OC)cc1,68.9%
13,C=CCOc1ccc(/C=C2\SC(=S)N(CCC(=O)O)C2=O)cc1,80%
14,Cc1ccc(-c2cc(=O)c3ccc(F)cc3[nH]2)cc1,-68.9% (active)
15,COC(=O)c1ccc(CSc2nncn2C)cc1,-112% (active)
16,CC(=O)Nc1ccc(/C=C/C(=O)c2ccccc2)cc1,-201% (active)
17,O=C(/C=C/c1ccc(N2CCOCC2)cc1)c1ccccc1,-152% (active)
18,COc1ccc(-c2csc(NC(=O)COC(=O)Cc3ccc(Cl)cc3Cl)n2)cc1,-99.4% (active)
19,Cc1cc(C(=O)NCCc2ccc(Cl)cc2)c(C)o1,-131% (active)
20,O=C(Nc1ccc2c(c1)OCO2)C1CC(c2c(F)cccc2Cl)=NO1 (stereo unspecified),-147% (active)
21,COc1ccc(/C=N/Nc2nc3ccccc3o2)cc1OC,-162% (active)
22,COc1ccc(C2NC(=O)c3ccccc3N2)cc1 (stereo unspecified),-70.6% (active)

row,Structure (SMILES),activity score
1,O=C(Nc1nc2ccccc2s1)c1ccc2c(c1)OCO2,53.7%
2,Cc1cccc2nc(CNc3ccc(F)cc3)cn12,-64.9% (active)
3,CCOC(=O)c1nn(-c2cccc(C)c2)cc1C(=O)c1ccccc1,-90.5% (active)
4,COc1ccc2[nH]c(C(=O)Nc3ccccc3Cl)cc2c1,-132% (active)
5,COc1ccc(-n2cnc3cc(NCc4ccco4)ccc32)cc1,-126% (active)
6,Cc1cccc(N=Nc2c(C)[nH]n(-c3ccccc3)c2=O)c1,-126% (active)
7,OC(COc1ccc2ccccc2c1)CN1CCOCC1 (stereo unspecified),-72.5% (active)
8,O=C(N/N=C/c1cc2c(cc1Br)OCO2)C1COc2ccccc2O1 (stereo unspecified),-96.1% (active)
9,FC(F)(F)Oc1ccc(-c2cn3cccnc3n2)cc1,-80.4% (active)
10,Cc1ccc(C)c(NC(CC(=O)c2ccccc2)C(=O)OCC(=O)c2cccs2)c1 (stereo unspecified),-96.3% (active)
11,COc1ccc(Cc2nnc(N/N=C/c3ccccc3O)[nH]c2=O)cc1OC,91.4%
12,O=C(Nc1ccc(O)cc1)c1ccc(NC(=O)c2ccco2)cc1,-72.7% (active)
13,CCn1c(/C=C/c2ccc([N+](=O)[O-])o2)nc2ccccc2c1=O,-353% (active)
14,C/C(=N/Nc1nc(-c2ccccc2)c(CC(=O)O)s1)c1ccccc1,-168% (active)
15,Cc1ccc(Oc2cnn(-c3ccccc3)c(=O)c2Br)cc1,-78.5% (active)
16,CC(Cc1cccs1)NC(=O)c1cccc(Cl)c1 (stereo unspecified),-95.5% (active)
17,Cc1cc(NC(=O)CSc2nc3c(cc2C#N)CCCCC3)no1,-104% (active)
18,O=C(NCCC1=CCCCC1)c1ccc(Cl)c([N+](=O)[O-])c1,-108% (active)
19,CC(C)(C)C(=O)CSc1nc2ccccc2o1,-109% (active)
20,CN(C(=O)CSc1nncc2ccccc12)C1CCCCC1,-107% (active)
21,O=[N+]([O-])c1ccc2c(c1)C(O)n1nc(-c3ccccc3)nc1S2 (stereo unspecified),-63.3% (active)
22,COc1ccc2[nH]cc(CCN3C(=O)c4ccc(C(=O)O)cc4C3=O)c2c1,-169% (active)
